Bioassay records (PubChem BioAssay)
Only some compounds are listed: those with a hit (about 7.2% of all), similar ones and a draw of the others.
HEK293 viab: cell viability loss counter-screen. HEK-293-SNCA-luc viability, GF-AFC fluorescence, 24 h. Potency, µM (doses to about 57.1 µM), without a hit: top-dose activity change, negative = cytotoxicity, most hits filed as cytotoxic. actives 0.12% (n = 150,000);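 note: 0% = DMSO-treated cells and -100% = medium-only wells without cells; nearly all actives have a fitted effect of over 30% in size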
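Cytotoxicity counterscreen: after 24 h compound treatment of genome-edited SNCA-luciferase HEK-293 cells, live-cell protease substrate GF-AFC read by fluorescence after 30 min; activity scaled between DMSO (0%) and medium-only (-100%), curves Hill-fitted.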
SNCA expr inh: reduces expression of the alpha-synuclein gene; HEK-293 SNCA-luciferase knock-in, luminescence, 24 h; Potency, µM (top dose mostly 57.2 µM), for inactives: top-dose activity change, negative = inhibition, most hits filed as inhibitors; actives 0.17% (n = 140,000); AID 1671194;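 note: plate controls were DMSO cells for no effect and cell-free wells for full effect; nearly all actives have a fitted effect of over 45% in size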
3T3 cytotox: NIH 3T3 cell cytotoxicity; NIH 3T3 viability, CellTiter-Glo ATP luminescence, 48-72 h; Potency, µM (top dose mostly 96.7 µM), for the others: top-dose activity change, negative = cytotoxicity, hits mostly inhibitors; actives 4.3% (n = 94,000); note: nearly all actives have a fitted effect of over 55% in size
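Cytotoxicity is measured as loss of cellular ATP: NIH 3T3 cells (400/well) are exposed to compound for 48 or 72 hr at 37 °C, then CellTiter-Glo luminescence is imaged after 10 min at room temperature.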
FLuc inh: inhibitors of firefly (Photinus pyralis) luciferase. P08659. purified P. pyralis luciferase, luminescence, biochemical. Potency, µM (titrated, usually from 115 µM), hits mostly inhibitors. actives 2.5% (n = 76,000); note: nearly all actives have a fitted effect of over 65% in size
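Luminescence read by CCD imager after adding enzyme (10nM final) to wells holding compound, titrated in qHTS. Substrates 10uM each D-luciferin and ATP; buffer 50mM Tris acetate pH 7.5, 10mM Mg acetate, Tween-20, BSA.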
HEK293 tox: kills HEK 293 cells; Potency, µM (top dose mostly 115 µM), without a hit: at the top dose activity change, negative = cytotoxicity, actives largely listed as inhibitors; actives 6.6% (n = 94,000); AID 1345083; HEK 293 viability, ATP luminescence (CellTiter-Glo), 48-72 h; note: nearly all actives have a fitted effect of over 60% in size
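HEK 293 seeded at 250 cells/well receive compound via pintool. After 48 or 72 hr at 37 degree Celsius, 5% CO2 and 95% humidity, CellTiter-Glo is dispensed and luminescence read following 10 min at room temperature.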
NPR1 antag: antagonists of human natriuretic peptide receptor Npr1 | AID 1347048 | actives 1.6% (n = 76,000) | HEK293 hNpr1 GloSensor cGMP, ANP-stimulated luminescence | Potency, µM (top dose mostly 46.3 µM), for inactives: top-dose activity change, negative = inhibition, actives largely listed as inhibitors | P16066; calls by dose curve; note: nearly all actives have a fitted effect of over 60% in size
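Compound pre-incubated 30 min at room temperature on GloSensor-loaded HEK293 cells stably carrying hNpr1 and the pGS-40F cGMP biosensor. Stimulation uses hNppA at 0.1 nM final; luminescence is taken at baseline and 20 min post-agonist.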
The depositor's hits bear a star; i = inactive; ? = inconclusive; nt = not tested or not shown; [ ] = dose if it differs, or a comment. Unless noted, calls come from the whole dose curve; as a rule, active = well fitted curve in the direction sought with a large enough effect; inconclusive = small, poorly fitted or top-dose-only effect, or another doubt; inactive = no such curve, though single readings can be large; an effect the other way counts as inactive or inconclusive. Unless noted, % is set by controls: 0 for no effect and ±100 for the full control effect; potency is the fitted concentration of half-maximal effect.

SMILES	HEK293 viab	SNCA expr inh	3T3 cytotox	FLuc inh	HEK293 tox	NPR1 antag
COc1ccc(-c2onc(C)c2C(=O)NCc2c(OC)cc(OC)cc2OC)cc1	5.8%	-1.5%	?	i	31.6µM*	-10.1%
CCN1C(=O)C2(CCN(S(=O)(=O)c3ccc(C(F)(F)F)cc3)CC2)c2ccccc21	-5.0%	?	-10.9%	i	31.6µM*	-1.4%
COc1cccc(CN2Cc3cc(NC(=O)c4ccc([N+](=O)[O-])cc4)ccc3OCC2=O)c1OC	4.1%	-0.8%	?	i	39.8µM*	?
COc1ccc(CN2Cc3[nH]nc(-c4ccccc4)c3CC2=O)cc1	-7.4%[87.6 µM]	17.0%[87.6 µM]	?	i	i	-1.0%[70.6 µM]
O=C(C1CCN(Cc2ccccc2-c2ccccc2F)CC1)N1CCN(Cc2ccccc2)CC1	nt	nt	25.1µM*	nt	35.5µM*	nt
CN1Cc2nc(-c3cc(F)cc(F)c3)ccc2OCC1=O	2.8%[87.6 µM]	23.8%[87.6 µM]	?	i	-26.9%[230 µM]	-0.7%[70.6 µM]
CC1(NC(=O)C2CC2)CN(Cc2nc(-c3cccc(N4CCOCC4)c3)cs2)C1	4.3%[87.6 µM]	53.6%[87.6 µM]	-20.3%[138 µM]	39.8µM*	?	-1.5%[70.6 µM]
O=C(NCCc1ccccc1F)c1nc2sccn2c1-c1ccncc1	-3.1%[87.6 µM]	8.4%[87.6 µM]	?	nt	?	nt
Cc1cc(-c2cc3c(cn2)CN(Cc2ccc4[nH]ccc4c2)CCN3)ccn1	-19.6%[87.6 µM]	117.8%[87.6 µM]	?	44.7µM*	70.8µM*	?
Cc1noc(C)c1-c1cc2c(cc(-c3ccccc3)n2C)c(-c2cnn(C)c2)n1	-20.5%[87.6 µM]	10.9%[87.6 µM]	11.2µM*	i	20µM*	-22.1%[70.6 µM]
CNC(=O)c1nc2cccnc2n(CCc2ccccc2)c1=O	-18.4%[87.6 µM]	?	-9.8%[138 µM]	nt	?	nt
CCC(=O)N1CCN(c2nc3c(s2)CC(C(=O)Nc2ccc4c(c2)OCO4)CC3)CC1 (stereo unspecified)	-5.3%	17.3%	?	i	14.1µM*	1.8%
COc1cc(OC)cc(C(=O)N2CCC3(CC2)NC(=O)N(c2ccc(F)cc2)N3)c1	-18.1%	?	25.1µM*	i	28.2µM*	-26.4%
Cc1nn(-c2ccc(C(F)(F)F)cc2)c(C)c1[C@@H]1C=C[C@@H](NC(=O)Nc2cccc(C#N)c2)C1	?	0.1%	25.1µM*	7.08µM*	?	?
COc1ccccc1-c1ccc(CN2CCC(NC(=O)c3ccc(Cl)cc3)C2)cc1 (stereo unspecified)	nt	nt	14.1µM*	nt	25.1µM*	nt
COc1ccccc1NC(=O)c1cc2c(n1C)CCN(Cc1ccc(F)cc1)C2	-3.8%	141.3%	?	15.8µM*	31.6µM*	6.4%
Cc1nn(C(=O)c2ccccc2)c(C)c1Sc1ccc(Cl)cc1	20µM*	?	nt	nt	nt	nt
O=C(C[C@@H]1CCNC[C@@H]1Cc1cc(-c2ccccc2)on1)NCc1cccnc1	0.1%[87.6 µM]	2.6%[87.6 µM]	3.1%[174 µM]	i	-14.8%[172 µM]	2.4%[70.6 µM]
O=C1CN(C(=O)CCC(=O)N2CCCC(Cc3nncn3Cc3ccccc3)C2)c2ccccc2N1 (stereo unspecified)	-0.1%	13.9%	i	i	i	3.6%
CCC(C)NC(=O)C1CCCN(Cc2cccc(-c3ccsc3)c2)C1 (stereo unspecified)	nt	nt	?	nt	44.7µM*	nt
Cc1cn2nc(C(=O)N3CCC(NC(=O)COc4ccc(F)cc4)CC3)cc2c(=O)[nH]1	-8.2%	1.5%	i	i	13.7%	0.0%
COCc1c(O)c(C(=O)O)c(C)c2c1OC(=O)c1c(C)cc(O)c(CO)c1O2	-2.9%	nt	nt	nt	nt	nt
Cc1ccc(C(=O)N2CCC(N3CCOCC3=O)CC2)cc1	8.0%	9.4%	i	nt	3.3%	nt
Cc1nn2c(c1-c1cccnc1N1CCOCC1)N(Cc1ccccc1)CCC2	2.5%[87.6 µM]	?	?	i	63.1µM*	-27.4%[70.6 µM]
COC(=O)CNC(=O)c1nc(-c2cc(Cl)cc(Cl)c2)c2ccccn12	8.9%	28.3%	-15.1%	i	35.5µM*	-24.7%
CC(C)CCN1CCNC(=O)C1CC(=O)N(Cc1nccs1)C1CC1 (stereo unspecified)	0.9%	-7.4%	-9.5%	i	-17.7%	-3.7%
